Rows were chosen to be rich in hits. Some 11% of all compounds tested hit in one or more screens of this group.
VACV mCherry inh: qHTS for Stage-Specific Inhibitors of Vaccinia Orthopoxvirus: mCherry Reporter Primary qHTS; AID 720579, 2013; Vaccinia virus mCherry reporter infection, fluorescence; 0.63% of 310,000 active; Potency, µM (doses to about 36.5 µM), for inactives: top-dose activity change, negative = inhibition, hits mostly inhibitors; calls by dose curve; tested in A549 cells; further: on the % scale 0 is the no-effect control and ±100 the full control effect; nearly all actives have a fitted effect of over 35% in size
NS1 inh: qHTS Assay for Inhibitors of Influenza NS1 Protein Function; 0.4% of 270,000 active; Potency, µM (series often up to 46.1 µM), without a hit: at the top dose activity, positive = more growth; calls by dose curve; further: actives are rising curves; nearly all actives have a fitted effect of over 50% in size
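S. cerevisiae expressing influenza A NS1, grown in glucose, washed, then diluted 1:100 into pH 6.0 -URA galactose medium with 23 nl compound. Growth recovery read as OD600; NS1-free strain serves as control.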
HCV inh: qHTS Assay for Inhibitors of Hepatitis C Virus (HCV); AID 651820, 2012; Potency, µM (series often up to 41.8 µM), inactives show top-dose activity change, negative = inhibition, actives largely listed as inhibitors; 3.4% of 340,000 active; Huh7.5.1 HCVcc-Cre infection, luciferase reporter, 44 h; further: on the % scale 0 is the no-effect control and ±100 the full control effect
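Compounds are dispensed onto cells plated 4 h earlier at 1,000 per well, with HCVcc-Cre virus (about 0.5 moi) added next. Following 44 h of culture, luminescent signal is measured for 15 sec after 15 min with substrate at room temperature.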
Pf growth 96h: Primary qHTS for delayed death inhibitors of the malarial parasite plastid, 96 hour incubation | AID 504834, 2011 | P. falciparum luciferase reporter growth, 96 h | 6.9% of 320,000 active | Potency, µM (doses to about 28.7 µM), for the others: at the highest dose activity change, negative = inhibition, hits mostly inhibitors; further: on the % scale 0 is the no-effect control and ±100 the full control effect
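Erythrocytes infected with luciferase-expressing P. falciparum were dispensed at 2% hematocrit and 0.05% parasitemia (final), then incubated with compounds 96 hours at 37 C in 5% CO2. Luminescence after detection reagent addition reported growth.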
Vaccinia Venus: qHTS for Stage-Specific Inhibitors of Vaccinia Orthopoxvirus: Venus Reporter Primary qHTS | 0.46% of 330,000 active | Vaccinia virus Venus reporter expression, fluorescence | Potency, µM (series often up to 36.5 µM), inactives show at the top dose activity change, negative = inhibition, usual class: inhibitors; calls by dose curve; tested in A549 cells; further: on the % scale 0 is the no-effect control and ±100 the full control effect; nearly all actives have a fitted effect of over 30% in size
Pf growth 48h: Primary qHTS for delayed death inhibitors of the malarial parasite plastid, 48 hour incubation; P. falciparum luciferase growth in erythrocytes, 48 h; Potency, µM (highest dose often 28.7 µM), inactives show at the top dose activity change, negative = inhibition, hits mostly inhibitors; 5.9% of 310,000 active; AID 504832, 2011; further: on the % scale 0 is the no-effect control and ±100 the full control effect
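Luminescence readout; reporter = integrated firefly luciferase in P. falciparum. RBC culture at 2% hematocrit, 0.1% parasitemia final, 37 C/5% CO2; decreased signal taken as growth inhibition.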
Active calls of the source: *; i = inactive; ? = inconclusive; . = not tested or not shown. Unless noted, the call rests on the fitted dose curve; in most records, active means well fitted inhibition curve with a large enough effect; inconclusive means small, poorly fitted or top-dose-only effect, or another doubt; inactive means no such curve, though single readings can be large or run the other way. Potency means the concentration at half of the fitted maximal effect.

SMILES	VACV mCherry inh	NS1 inh	HCV inh	Pf growth 96h	Vaccinia Venus	Pf growth 48h
CCOC(=O)N1CCC(n2c(SCC(=O)Nc3ccccc3OC)nc3ccccc3c2=O)CC1	.	4.5%	?	-4.0%	.	10.4µM*
Nc1nc2ccccc2n1/N=C/c1ccc(Br)cc1	-3.5%	-14.9%	?	10.4µM*	-24.0%	-77.2%
CCOc1ccc(S(=O)(=O)NCC(=O)NC2CCCCC2)cc1	.	.	12.4%	?	.	-25.2%
Cc1cc(CN2C(=O)c3ccccc3C2=O)on1	.	-1.9%	12.7%	.	.	3.6%
CCOC(=O)c1cccc(C2=CC(=O)C[C@H](c3ccc(Cl)cc3)C2)c1	-29.8%	.	?	?	-6.8%	13.1µM*
CCOc1cc(S(=O)(=O)Nc2ccc(Cl)cn2)ccc1Cl	-23.7%	-2.8%	15.7%	-18.3%	-23.8%	-11.3%
COCCN1CN=C(Nc2nc(C)c3ccc(C)cc3n2)NC1	.	-2.9%	.	3.0%	.	2.08µM*
Oc1ccc(CN2CCCCC2)nc1-c1ccccc1	.	-0.9%	1.1%	?	.	0.522µM*
Cn1c(C(=O)N2CCN(C(=O)c3ccco3)CC2)cc2c(=O)n3ccccc3nc21	.	0.9%	?	4.65µM*	.	19.0%
CC(C)N1CC(O)=C(c2nc3ccccc3[nH]2)C1=N	-7.4%	-18.8%	9.5%	17.7%	-8.8%	78.3%
CC(C)CC1c2[nH]c3ccccc3c2CCN1C(=O)C1CCOCC1 (stereo not given)	-12.8%	-5.2%	1.1%	4.4%	11.0%	4.65µM*
CCCN(C(=O)CSc1nnc(-c2ccoc2C)n1N)C1CCS(=O)(=O)C1 (stereo not given)	.	4.3%	1.1%	?	.	17.6%
COc1ccc(S(=O)(=O)N2CCN(CC(O)CN3CCOCC3)CC2)cc1 (stereo not given)	.	.	-0.6%	?	.	?
COc1ccc(N(CC(=O)NC2CCCCC2)C(=O)c2snc(C(N)=O)c2N)cc1	-20.6%	16.2%	-23.0%	-35.8%	-2.8%	-15.4%
CCc1cccc(NC(=O)Cn2nc(-c3cc(C)ccc3C)ccc2=O)c1	-5.7%	.	.	.	-4.3%	.
Cc1ccc(Cn2nnc3c(=O)n(CC(=O)NCc4ccccc4)cnc32)cc1	.	.	-12.3%	39.3%	.	3.6%
COc1ccc(NC(=O)Nc2cc(C)cc(C)c2)cn1	i	-4.6%	-16.5%	23.4%	-16.4%	-2.7%
CN1C(=O)C(O)(CC(=O)c2cccnc2)c2ccccc21 (stereo not given)	.	-15.1%	11.4%	?	.	-8.1%
Cc1ccc(NC(=O)CSCC(=O)Nc2cc(Cl)ccc2N2CCN(C)CC2)cc1	-18.4%	.	?	?	-20.8%	13.1µM*
CC1(C)CC(=O)c2cnc(NC(=O)CCc3ccccc3)nc2C1	-12.8%	-2.6%	13.6%	.	6.0%	7.9%
CCOC(=O)c1cnn(-c2ccc(NS(=O)(=O)c3ccc(Cl)cc3)cc2)c1C(F)(F)F	-25.0%	-33.5%	10.4%	-4.0%	-23.0%	-1.6%
O=C1C=C(c2cc3ccccc3o2)C[C@@H](c2ccc(F)cc2)C1	i	.	0.9%	?	-13.3%	?
COc1ccccc1CNS(=O)(=O)c1ccc(N2CCCC2)cc1Br	-23.8%	.	11.2µM*	.	-20.8%	.
C/C(CC(=O)Nc1ccc(C)c(Cl)c1)=N\NC(=O)Cc1cnc(N)s1	.	1.7%	1.4%	45.7%	.	10.1%
COCCn1c(-c2ccccc2)nc2oc3cc(OC)ccc3c(=O)c2c1=O	i	-41.0%	-7.7%	?	-16.3%	?
SMILES	VACV mCherry inh	NS1 inh	HCV inh	Pf growth 96h	Vaccinia Venus	Pf growth 48h
COc1cccc(CNCc2ccc(OC)cc2OC)c1	.	10.7%	-6.0%	0.0%	.	0.4%
C/C(=N\Nc1nc(-c2ccc(C)cc2)nc2ccccc12)c1ccc([N+](=O)[O-])cc1	.	-13.0%	.	2.08µM*	.	0.2%
N=c1oc2c3c4c(cc2cc1C(=O)Nc1ccccc1)CCCN4CCC3	-3.8%	?	7.94µM*	13.1µM*	34.3%	.
CN1CCC(N(C)c2nc(-c3ccc([N+](=O)[O-])cc3)nc3ccccc23)CC1	?	-29.4%	4.47µM*	1.47µM*	10µM*	?
O=C(Nc1ccccc1N1CCN(C(=O)c2ccc(Cl)cc2)CC1)c1cc(Br)ccc1Cl	.	?	-24.8%	4.65µM*	.	6.57µM*
CCOc1cc(C(=O)N=c2sccn2C)cc(Br)c1OC	.	-10.8%	?	7.38µM*	.	?
OCC[C@H]1C[C@H](O)[C@@H](O)[C@]2(CCc3ccccc3CO2)O1	-8.4%	.	0.562µM*	26.0%	-18.8%	?
CCCCC(CC)CNC(=O)CCCc1nnc2n(CCC)c(=O)c3sccc3n12 (stereo not given)	-16.2%	.	.	.	-17.6%	.
O=[N+]([O-])c1cccc(-c2c[n+]3c(n2-c2ccccc2)SCC3)c1	i	.	-11.1%	1.04µM*	-2.4%	1.04µM*
Cn1cc([C@]2(O)C(=O)N(c3ccccc3)c3ccccc32)c2ccccc21	-6.5%	.	.	.	-10.7%	.
COc1ccccc1C/C(N)=N/OC(=O)c1cccc([N+](=O)[O-])c1	-10.5%	1.8%	?	?	-5.8%	11.7µM*
CSc1ccc(NC(=O)N2CC=C(n3c(=O)[nH]c4ccccc43)CC2)cc1	-16.1%	-18.3%	10µM*	?	-29.5%	?
COc1ccccc1NS(=O)(=O)c1cccc(C(=O)NN)c1	.	18.2%	17.6%	2.9%	.	-8.8%
Cc1cccc(OCC(=O)Nc2ccc3c(c2)nc(CCNC(=O)c2ccco2)n3C)c1	-13.5%	.	.	.	-8.3%	.
COc1ccccc1OC(=O)CCc1nc2ccccc2s1	.	.	?	-12.9%	.	10.4µM*
COc1ccccc1-n1c(SCC(N)=O)nnc1-c1ccccc1	-9.7%	-27.2%	4.0%	1.65µM*	-17.3%	-15.3%
NC(c1ccccc1)c1csc(NC(=O)Nc2cccc(Cl)c2)n1 (stereo not given)	i	.	.	.	10µM*	.
O=C(OCCN=C1NS(=O)(=O)c2ccccc21)c1ccncc1	-10.3%	4.1%	20.1%	.	-9.1%	-26.7%
CC(C)=CCN1CCN(Cc2cccc3nccnc23)CC1CCO (stereo not given)	.	6.5%	4.7%	?	.	32.2%
COc1ccc(CC(=O)O/N=C(\N)Cc2cccc3ccccc23)cc1	-23.6%	-11.8%	8.6%	11.7µM*	-4.3%	?
